In the supplement of paper PMC11634586:
Structures can show the parent of a compound that is named as a salt. Values without a mark were called inactive.

The molecules below were run on NCI-H1688 (assay: inhibition of cell viability relative to untreated control (fraction); higher = stronger growth inhibition, active = 0.5 or more). Settings: 30 µM; 24 h.
In short: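 Compounds from a natural compound library (TargetMol) were tested at 30 µM on NCI-H1688 small cell lung cancer cells for 24 h at 37°C under 5% CO2. Cell Counting Kit-8 absorbance at 450 nm, read in triplicate, gave the viability. The values express inhibition of cell viability as a fraction relative to untreated cells.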

Question: For `CC12CCC(CC1=O)C2(C)C` [D-Camphor], which “inhibition of cell viability” value is on record?
Answer: Its value is 0.123.

Question: For `COc1ccc2cc1Oc1ccc(cc1)C[C@H]1c3cc(c(OC)cc3CCN1C)Oc1c(O)c(OC)cc3c1[C@H](C2)N(C)CC3` [Fangchinoline], which “inhibition of cell viability” value is on record?
Answer: The value was 0.969 (active).

Question: For `CC(C)=CCC/C(C)=C/CC/C(C)=C/CC/C(C)=C/CC1=C(C)C(=O)c2ccccc2C1=O` [Menatetrenone], which “inhibition of cell viability” value is on record?
Answer: Its value is -0.0024.

Question: For `CC(C)=CCC[C@](C)(O[C@@H]1O[C@H](CO[C@@H]2O[C@H](CO)[C@@H](O)[C@H](O)[C@H]2O)[C@@H](O)[C@H](O)[C@H]1O)[C@H]1CC[C@]2(C)[C@@H]1[C@H](O)C[C@@H]1[C@@]3(C)CC[C@H](O[C@@H]4O[C@H](CO)[C@@H](O)[C@H](O)[C@H]4O[C@@H]4O[C@H](CO)[C@@H](O)[C@H](O)[C@H]4O)C(C)(C)[C@@H]3CC[C@]12C` [Ginsenoside Rb1], which “inhibition of cell viability” value is on record?
Answer: The value was -0.0384.

Question: With `C=C1CC[C@H](O)C/C1=C/C=C1\CCC[C@]2(C)[C@@H]([C@H](C)/C=C/[C@H](C)C(C)C)CC[C@@H]12` [Vitamin D2] as the molecule, how does the “inhibition of cell viability” value read?
Answer: The value was -0.0632.

Question: `O=C1c2ccccc2C(=O)c2c1ccc(O)c2O` [Alizarin] was tested. Which “inhibition of cell viability” value did it give?
Answer: Its value is 0.344.

Question: How did the “inhibition of cell viability” value turn out when `C[C@@H]1O[C@@H](O[C@H]2[C@H](Oc3cc(O)c4c(=O)cc(-c5ccc(O)cc5)oc4c3)O[C@H](CO)[C@@H](O)[C@@H]2O)[C@H](O)[C@H](O)[C@H]1O` [Rhoifolin] was run?
Answer: The value was 0.127.

Question: With `C[C@H]1[C@H](C)CC[C@]2(C(=O)O)CC[C@]3(C)C(=CC[C@@H]4[C@@]5(C)C[C@@H](O)[C@H](O)[C@@](C)(CO)[C@@H]5[C@H](O)C[C@]43C)[C@H]12` [Madecassic acid] as the molecule, how does the “inhibition of cell viability” value read?
Answer: The value was -0.00715.

Question: `O=C(/C=C/c1ccc(O)c(O)c1)O[C@H](Cc1ccc(O)c(O)c1)C(=O)O` [Rosmarinic acid] was tested. Which “inhibition of cell viability” value did it give?
Answer: Its value is 0.0726.

Question: Which “inhibition of cell viability” value does the source give for `NCCc1ccc(O)c(O)c1` [Dopamine hydrochloride] here?
Answer: The value was 0.0465.
